We go through 10 compounds from PubChem BioAssay (NCATS).

Results filed as inconclusive are left out. Entries that show only a call come without a potency. Active and inactive are the calls of the source. Calls come from the whole dose curve; as a rule, active = well fitted cell-killing curve with a large enough effect; inconclusive = small, poorly fitted or top-dose-only effect, or effect the other way; inactive = flat fitted curve, though single readings scatter. *1 amine or outer side, *2 acyl side, *3 side chain or, on linkers, in order; H or OH if unused. Where a SMILES comes first, the peptide text is derived from it. [ ]: non-standard residue; d: D form. X4 = CC(C)=CCc1cc(C(O)C(N[*:1])C(=O)[*:2])ccc1O

This assay deals with Tov112D. Kind of assay: Primary qHTS to identify gynecologic anti-cancer compounds using libraries of approved drugs and bioactive compounds (AID 1345084). Note: nearly all actives have a fitted effect of over 55% in size. As to conditions: Gynecologic cancer cell panel viability, ATPlite luminescence, 48 h; series mostly up to 57.5 µM. Put shortly: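 Luminescence from the ATPlite ATP-monitoring reagent indicates viable cell number; lower signal means cytotoxicity. Cells received compound 16 h after seeding and were exposed for 48 h across five concentrations.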
`CN(C)CC1CCOC1(c1ccccc1)c1ccccc1` (stereo not given): the Potency entry was “inactive”. For `O=C(OC1C=C(CO)C2C(OC3OC(CO)C(O)C(O)C3O)OC=CC12)c1ccc(O)cc1` (stereo not given), the Potency entry was “inactive”. Regarding `CC1(C)CC[C@]2(C(=O)OC3OC(CO)C(O)C(O)C3O)CC[C@]3(C)C(=CCC4[C@@]5(C)CC[C@H](OC6OC(C(=O)O)C(O)C(OC7OC(CO)C(O)C(O)C7O)C6O)C(C)(C)C5CC[C@]43C)C2C1` (stereo not given in full), the activity change, negative = cytotoxicity was 6.25% [at 11.6 µM] (inactive). Still for that read-out and setting: next, `CC(C)=CCc1cc(C(O)C2NC(=O)CNC(=O)C(Cc3c[nH]c4ccccc34)NC(=O)C3CCCN3C(=O)CNC(=O)C(C(C)C)NC(=O)CNC2=O)ccc1O` (stereo not given) (cyclo(G[X4]GVGPW); configuration not given here): -6.73% [at 11.6 µM] (inactive). In the case of `COc1ccc(CCO[C@@H]2CCCC[C@H]2N2CC[C@@H](O)C2)cc1OC`, the Potency result was “inactive”. Same read-out and setting: as for `COC(=O)C1=CO[C@@H](O[C@@H]2O[C@H](CO)[C@@H](O)[C@H](O)[C@H]2O)[C@@H]2C(COC(C)=O)=C[C@H](O)[C@H]12`, the entry is “inactive”; as for `C/C1=C\[C@H]2OC(=O)[C@@H](C)[C@@H]2CC/C(C(=O)O)=C/CC1`, “inactive”. For `CC1(C)CCC[C@@]2(C)C1[C@H](OC(=O)/C=C/C=C/C(=O)O)C=C1COC(=O)[C@@]12O` (stereo not given in full), the Potency entry is “inactive”. For `CO/N=C(/C(=O)N[C@@H]1C(=O)N2C(C(=O)O)=C(Cn3ccc(=N)n3CCO)CS[C@H]12)c1csc(N)n1`, the Potency result was “inactive”.

Take `CC(C)=CCC[C@](C)(O)[C@H]1CC[C@]2(C)[C@@H]1[C@H](O)CC1[C@@]3(C)CC[C@H](O)C(C)(C)[C@@H]3[C@@H](O[C@@H]3O[C@H](CO)[C@@H](O)[C@H](O)[C@H]3O[C@@H]3O[C@H](CO)[C@@H](O)[C@H](O)[C@H]3O)C[C@]12C` (stereo not given in full): the Potency result was “inactive”.
